Test results reported in PubChem BioAssay (EPA / NIEHS).
Values joined by “and” are separate entries in the source; they are usually repeats but may differ in a detail not shown here. Identical values can stand only once. A structure can be active in one record and inactive in another. Active and inactive are the calls of the source. Rule for the calls: active = hit-call score of the fitted dose curve at least 0.9, where 1 is the maximum; inactive = score below 0.9.

What was measured:
[1] = BSK_BT_PBMCCytotoxicity: PBMC Cytotoxicity Assessment in the BioMAP Diversity Plus: BT Assay (AID 2284225); conditions: primary human B cells with PBMC;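 note: PBMC viability measured by Alamar Blue dye reduction fluorescence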
Method in brief: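 PBMC (75,000/well) pretreated with compound 1 h, then activated with SEB and TSST-1 (20 ng/mL each final), incubated 90 h; Alamar Blue added 6 h, fluorescence read at 546/580 nm. Fitted relative to DMSO.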

[2] = read-out: Secreted IgG (sIgG), gene 3500; assay: BSK_BT_sIgG: BioMAP Diversity Plus: BT Assay for Secreted IgG (sIgG) Biomarker Activity (AID 2284226); conditions: primary human B cells with PBMC
Method in brief: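 Read-out: ELISA for secreted IgG after 24 h of chemical exposure in a B cell plus PBMC co-culture. Values reflect upward-direction fitting against DMSO negative controls.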

[3] = BSK_BT_Bcell_Proliferation: Viability Assessment in the BioMAP Diversity Plus: BT Assay for B cell Proliferation (AID 2284227); conditions: primary human B cells with PBMC
Method in brief: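 Human B cell/PBMC co-culture; test chemical added; 72 h; TCA fix (10%), 0.1% SRB stain, A560 for total protein as a proliferation read-out; positive-direction fit vs DMSO baseline.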

[4] = read-out: Interleukin 6 (IL6), IL6 (gene 3569); assay: BSK_BT_xIL6: BioMAP Diversity Plus: BT Assay for Interleukin 6 (IL6) Biomarker Activity (AID 2284228); conditions: primary human B cells with PBMC
Method in brief: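 Readout: secreted IL-6 via Luminex xMAP multiplex, 24 h post-dosing. System: primary human B cells co-cultured with PBMC. Signal change scored relative to DMSO vehicle, positive fitting direction.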

[5] = read-out: Tumor necrosis factor (Homo sapiens) (UniProt P01375); assay: BSK_BT_xTNFa: BioMAP Diversity Plus: BT Assay for Tumor necrosis factor alpha (TNF-alpha) Biomarker Activity (AID 2284230); conditions: primary human B cells with PBMC
Method in brief: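 Read-out: Luminex xMAP quantitation of secreted TNF-alpha from a B cell/PBMC co-culture 24 h after compound addition. Signal analysed relative to DMSO vehicle, positive fitting direction.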

[6] = read-out: Vascular cell adhesion molecule 1 (VCAM1), VCAM1 (gene 7412); assay: BSK_MyoF_VCAM1: BioMAP Diversity Plus: MyoF Assay for Vascular cell adhesion molecule 1 (VCAM1) Biomarker Activity (AID 2284231); conditions: primary human lung fibroblasts
Method in brief: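 MyoF system, lung fibroblasts; 24 h post-dose; VCAM-1 by ELISA; gain-of-signal fit vs DMSO baseline.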

[7] = read-out: Collagen I, COL1A1 (gene 1277); assay: BSK_MyoF_CollagenI: BioMAP Diversity Plus: MyoF Assay for Collagen I Biomarker Activity (AID 2284238); conditions: primary human lung fibroblasts
Method in brief: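 ELISA readout of Collagen I after 24 h chemical treatment of primary human lung fibroblast cultures; gain of signal scored relative to DMSO vehicle baseline.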

[8] = read-out: Collagen III, COL3A1 (gene 1281); assay: BSK_MyoF_CollagenIII: BioMAP Diversity Plus: MyoF Assay for Collagen III Biomarker Activity (AID 2284239); conditions: primary human lung fibroblasts
Method in brief: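 Lung fibroblast culture; 24 h compound exposure; collagen III by ELISA; gain-of-signal fit vs DMSO baseline.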

[9] = read-out: Interleukin 17A (IL17A), IL17A (gene 3605); assay: BSK_BT_xIL17A: BioMAP Diversity Plus: BT Assay for Interleukin 17A (IL17A) Biomarker Activity (AID 2284229); conditions: primary human B cells with PBMC
Method in brief: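 Luminex xMAP readout of secreted IL-17A; human B cell + PBMC co-culture; 24 h post-dose; positive-direction fit vs DMSO negative control.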

[10] = CCTE_Mundy_HCI_hNP1_Casp3_7: CCTE's Caspase-Glo 3/7 Assay in human neuroprogenitor cells for Apoptosis, Mundy Lab (AID 2284240)
Method in brief: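 Neuroepithelial-lineage stem cells from WA09 embryonic cells were treated with chemicals after 40–44 h of culture. Twenty-four hours later, caspase-3/7 activation was detected luminescently after a 30 min room-temperature reagent step, with DMSO as baseline.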

Measured: AC50

Chain of Tumor necrosis factor (Homo sapiens) (P01375 whole entry, looked up): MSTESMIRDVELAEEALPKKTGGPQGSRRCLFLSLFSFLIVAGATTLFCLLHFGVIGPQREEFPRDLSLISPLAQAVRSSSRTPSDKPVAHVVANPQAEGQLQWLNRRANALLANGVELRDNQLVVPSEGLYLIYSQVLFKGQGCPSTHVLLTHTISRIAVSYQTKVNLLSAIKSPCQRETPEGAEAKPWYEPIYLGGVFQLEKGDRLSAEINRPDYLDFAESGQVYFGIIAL

OCC(F)(F)C(F)(F)C(F)(F)C(F)(F)C(F)(F)C(F)(F)F
inactive: [1] | [2] | [3] | [4] | [5] | [6] | [7] | [8]
active: [1] 41 µM | [2] 43.9 µM | [3] 47.7 µM | [5] 41.2 µM

Oc1ccc(Nc2ccccc2)cc1
active: [1] 16.7 µM | [2] 13.4 µM | [3] 22.5 µM | [4] 20 µM | [9] 14.3 µM | [5] 30.1 µM | [8] 16.2 µM
inactive: [6] | [7]

FC(F)(F)C(F)(F)C(F)(F)N(C(F)(F)C(F)(F)C(F)(F)F)C(F)(F)C(F)(F)C(F)(F)F
inactive: [1] | [2] | [3] | [4] | [5] | [6] | [7] | [8]

O=C(CC(=O)C(F)(F)C(F)(F)F)C(F)(F)F
inactive: [1] | [2] | [3] | [4] | [9] | [5] | [6] | [7] | [8] | [10]

O=C(O)C(F)(F)C(F)(F)C(F)(F)C(F)(F)C(F)(F)C(F)(F)C(F)(F)C(F)(F)Cl
inactive: [2] | [4] | [9] | [5] | [10]
active: [1] 20.5 µM and 22.2 µM | [3] 8.64 µM and 37.3 µM | [6] 43.5 µM and 23.5 µM | [7] 19.3 µM | [8] 17.6 µM and 18.3 µM

C#C[C@]1(O)CC[C@H]2[C@@H]3CCc4cc(OC)ccc4[C@H]3CC[C@@]21C
active: [2] 7.71 µM | [3] 29.6 µM | [5] 20 µM
inactive: [1] | [4] | [6] | [7] | [8]

O=S(=O)(O)C(F)(F)C(F)(F)C(F)(F)C(F)(F)C(F)(F)C(F)(F)C(F)(F)F
inactive: [1] | [2] | [3] | [4] | [5] | [6] | [7] | [8]

CCc1c(Br)c(Br)c(Br)c(Br)c1Br
inactive: [1] | [2] | [3] | [4] | [5] | [7] | [8]
active: [6] 20 µM

FC(F)(F)C(F)(F)C(F)(F)CI
inactive: [1] | [2] | [3] | [4] | [9] | [5] | [6] | [7] | [8] | [10]

O=P(O)(O)OCCC(F)(F)C(F)(F)C(F)(F)C(F)(F)C(F)(F)C(F)(F)F
inactive: [1] | [2] | [3] | [5] | [6] | [7] | [8] | [10]
active: [4] 21.9 µM and 19.9 µM

CCN(CC)c1ccc2c(C)cc(=O)oc2c1
active: [2] 28.3 µM | [4] 10.9 µM
inactive: [1] | [3] | [5] | [6] | [7] | [8]

OCCCC(F)(F)C(F)(F)C(F)(F)F
inactive: [1] | [2] | [3] | [4] | [5] | [6] | [7] | [8]

FC(F)(I)C(F)(F)C(F)(F)C(F)(F)I
active: [1] 49.7 µM and 47.7 µM and 47.2 µM | [2] 45.7 µM and 46.4 µM and 56.3 µM | [3] 52.2 µM and 54.9 µM and 48.7 µM | [4] 46.3 µM and 55.2 µM and 45.9 µM | [5] 48.3 µM and 46.1 µM and 46 µM | [6] 52.7 µM and 45.4 µM and 45.5 µM | [7] 51.6 µM and 46.4 µM and 54.1 µM | [8] 53.1 µM and 54.9 µM and 54.2 µM

FC(F)(F)C(F)(F)C(F)(F)C(F)(F)C(F)(F)CCI
inactive: [1] | [2] | [3] | [4] | [5] | [6] | [7] | [8]

O=S(=O)(OCCOC(F)(F)F)C(F)(F)F
inactive: [1] | [2] | [3] | [4] | [5] | [6] | [7] | [8]

OCC(F)(F)C(F)(F)C(F)(F)C(F)(F)C(F)(F)C(F)F
inactive: [1] | [2] | [3] | [4] | [5] | [6] | [7] | [8]

O=S(=O)(OCC(F)F)C(F)(F)F
inactive: [1] | [2] | [3] | [4] | [5] | [6] | [7] | [8]
active: [5] 1.01 µM

FC(F)(F)C(F)(F)C(F)(F)C(F)(F)CCI
inactive: [1] | [2] | [3] | [4] | [9] | [5] | [6] | [7] | [8] | [10]

CCCCCCC(C)OC(=O)CCCCC(=O)OC(C)CCCCCC (configuration not stated)
inactive: [1] | [2] | [3] | [4] | [5] | [6] | [7] | [8]

OCCCC(F)(F)C(F)(F)C(F)(F)C(F)(F)C(F)(F)C(F)(F)C(F)(F)F
inactive: [10]
active: [1] 20.4 µM and 20.1 µM | [2] 18.3 µM and 48.6 µM | [3] 23.6 µM and 20.6 µM | [4] 21 µM and 25.9 µM | [5] 20.2 µM and 23 µM | [6] 51.2 µM and 50.4 µM | [7] 49.1 µM and 52.3 µM | [8] 46.9 µM and 52.2 µM

FC(F)(F)C(F)(F)C(F)(F)C(F)(F)C(F)(F)C(F)(F)CCS
inactive: [1] | [2] | [3] | [4] | [5] | [6] | [7] | [8]

FC(F)(Br)C(F)(F)C(F)(F)C(F)(F)C(F)(F)C(F)(F)Br
inactive: [1] | [2] | [3] | [4] | [5] | [6] | [7] | [8]

CCCCCCCCC(F)(F)C(F)(F)C(F)(F)C(F)(F)C(F)(F)C(F)(F)F
inactive: [1] | [2] | [3] | [4] | [5] | [6] | [7] | [8]

CCCCOCCOCCOC(=O)CCCCC(=O)OCCOCCOCCCC
inactive: [1] | [2] | [3] | [4] | [5] | [6] | [7] | [8]

O=C(O)C(F)(F)C(F)(F)C(F)F
inactive: [1] | [2] | [3] | [4] | [5] | [6] | [7] | [8]

CCCCCCCOC(=O)c1ccccc1C(=O)OCCCCCCC
active: [2] 13.3 µM
inactive: [1] | [3] | [4] | [5] | [6] | [7] | [8]

O=C(O)C(F)(F)C(F)(F)C(F)(F)C(F)(F)F
inactive: [1] | [2] | [3] | [4] | [5] | [6] | [7] | [8]

O=C(O)C(F)(OC(F)(F)C(F)(OC(F)(F)C(F)(OC(F)(F)C(F)(F)C(F)(F)F)C(F)(F)F)C(F)(F)F)C(F)(F)F (configuration not stated)
inactive: [1] | [2] | [3] | [4] | [5] | [6] | [7] | [8]

CCc1ccc(C(c2ccc(CC)cc2)C(Cl)Cl)cc1
active: [1] 31.1 µM | [2] 14.7 µM | [3] 31.7 µM | [4] 27.8 µM | [5] 28.5 µM | [6] 14.1 µM | [7] 9.01 µM | [8] 8.17 µM

O[Si](c1ccccc1)(c1ccccc1)c1ccccc1
inactive: [1] | [4] | [6]
active: [2] 14.1 µM | [3] 27.3 µM | [5] 38.2 µM | [7] 31.3 µM | [8] 31.5 µM

C=CC(F)(F)C(F)(F)C(F)(F)C(F)(F)C(F)(F)C(F)(F)C(F)(F)C(F)(F)C=C
inactive: [1] | [2] | [3] | [4] | [5] | [6] | [7] | [8]

O=C(O)C=C(C(F)(F)F)C(F)(F)F
active: [2] 46 µM and 43.1 µM | [3] 30 µM | [5] 30 µM and 34.9 µM | [6] 21.8 µM and 16.2 µM
inactive: [1] | [4] | [7] | [8]

CC(=O)Nc1ccc(N=Nc2cc(C)ccc2O)cc1
inactive: [1] | [3] | [5] | [7] | [8]
active: [2] 9.61 µM | [4] 0.016 µM | [6] 20 µM

C=CC(=O)OCC(F)(F)C(F)(F)C(F)(F)C(F)(F)COC(=O)C=C
active: [1] 11.3 µM and 11.2 µM | [2] 10.5 µM and 7.38 µM | [3] 13.7 µM and 12 µM | [4] 12.3 µM and 10.4 µM | [9] 7.14 µM and 8.58 µM | [5] 9.76 µM and 9.35 µM | [6] 9.29 µM and 10.5 µM | [7] 14.4 µM and 16.6 µM | [8] 12.1 µM and 14.6 µM
inactive: [10]

CS(C)(=O)=O
inactive: [1] | [2] | [3] | [4] | [5] | [6] | [7] | [8]

OCC(F)(F)C(F)(F)C(F)(F)C(F)F
inactive: [1] | [2] | [3] | [4] | [9] | [5] | [6] | [7] | [8] | [10]

OCC(F)(F)C(F)(F)C(F)(F)F
inactive: [1] | [2] | [3] | [4] | [5] | [6] | [7] | [8] | [10]
